Compounds without any hit were thinned out: in the full panel of roughly 79,000, 15% have a hit. Active and inactive are the calls of the source. Cut-off read from the data, not from the text of the source: active = growth inhibition above about 70%; inactive = the rest.
How the values were obtained:
[1] = NCI Yeast Anticancer Drug Screen. Data for the rad52 strain (AID 147);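 note: 0% = growth of vehicle-treated control cultures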; details: S. cerevisiae rad52 mutant growth inhibition, active compounds read high
In short: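 Measured: yeast growth inhibition. System: strain with a defined DNA damage repair alteration. Reference: vehicle-treated control cultures.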

[2] = NCI Yeast Anticancer Drug Screen. Data for the wt1 strain (AID 149);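 note: 0% = growth of vehicle-treated wt1 cultures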; details: S. cerevisiae wt1 strain (SPY 50644) growth inhibition, active compounds read high
In short: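 Each compound is tested on wt1 yeast and the loss of growth versus vehicle gives the inhibition value.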

[3] = NCI Yeast Anticancer Drug Screen. Data for the rad50EPP+ strain (AID 151);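 note: 0% = growth of vehicle-treated control cultures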; details: S. cerevisiae rad50 mutant strain, active compounds read high
In short: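 One strain with a rad50 alteration (rad50EPP+) was compound-treated, its growth then compared to that of vehicle controls.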

[4] = NCI Yeast Anticancer Drug Screen. Data for the mgt1 strain (AID 153); details: S. cerevisiae mgt1 mutant growth inhibition, active compounds read high
In short: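 After exposure of the mgt1 yeast mutant to compound, growth was measured and reported as inhibition compared with vehicle controls.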

[5] = NCI Yeast Anticancer Drug Screen. Data for the rad50 strain (AID 155);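 note: 0% = growth of vehicle-only cultures of the same strain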; details: S. cerevisiae rad50 strain growth inhibition, active compounds read high
In short: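 Vehicle-treated cultures provide the reference for the growth inhibition reported for compound-exposed, repair-deficient yeast.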

[6] = NCI Yeast Anticancer Drug Screen. Data for the mec2-1 strain (AID 157); details: S. cerevisiae mec2-1 strain, active compounds read high
In short: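 Test agents were screened against the mec2-1 yeast strain, with defined DNA repair or cell cycle alteration. Growth was scored as inhibition against vehicle-only controls.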

[7] = NCI Yeast Anticancer Drug Screen. Data for the rad14 strain (AID 159);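 note: 0% = growth of vehicle-treated control cultures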; details: S. cerevisiae rad14 strain growth inhibition, active compounds read high
In short: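 Inhibition of growth is reported for a repair-deficient yeast mutant following compound treatment, calculated relative to cultures that received vehicle.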

[8] = NCI Yeast Anticancer Drug Screen. Data for the sgs1 mgt1 strain (AID 161);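 note: 0% = growth of cultures given vehicle only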; details: S. cerevisiae sgs1 mgt1 strain, active compounds read high
In short: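 Mutant yeast exposed to compound; growth scored against vehicle-only wells.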

[9] = NCI Yeast Anticancer Drug Screen. Data for the CLN2oe strain (AID 163);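 note: 0% = growth of vehicle-only control cultures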; details: S. cerevisiae CLN2oe strain, active compounds read high
In short: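 Here, growth inhibition in a cell-cycle-altered yeast strain after compound exposure was quantified against vehicle control growth.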

[10] = NCI Yeast Anticancer Drug Screen. Data for the cln2 rad14 strain (AID 165);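 note: 0% = growth equal to vehicle treated cultures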; details: S. cerevisiae cln2 rad14 strain, active compounds read high
In short: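 Growth of compound-exposed yeast (cln2 rad14 genotype) measured and expressed as inhibition relative to vehicle.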

[11] = NCI Yeast Anticancer Drug Screen. Data for the bub3 strain (AID 167); details: S. cerevisiae bub3 mutant strain, active compounds read high
In short: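 Mutant yeast screening strain plus compound; vehicle-treated cultures serve as the 0% inhibition reference.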

[12] = NCI Yeast Anticancer Drug Screen. Data for the wt2 strain (AID 169); details: S. cerevisiae wt2 strain growth inhibition, active compounds read high
In short: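 Genetically defined yeast strains from a DNA-repair/cell-cycle panel were used. Compound-exposed yeast growth was measured, and the inhibition was calculated relative to vehicle treatment.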

[13] = NCI Yeast Anticancer Drug Screen. Data for the mlh1 strain (AID 171);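 note: 0% = growth of vehicle-treated control cultures of the same strain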; details: S. cerevisiae mlh1 strain growth inhibition, active compounds read high
In short: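 Here the genetically defined yeast mutant is grown with each compound, and the extent to which its growth falls below that of vehicle-exposed cells is reported.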

[14] = NCI Yeast Anticancer Drug Screen. Data for the sgs1 strain (AID 173);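 note: 0% = growth of vehicle-only control cultures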; details: S. cerevisiae sgs1 mutant, active compounds read high
In short: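 Relative growth inhibition, referenced to vehicle, was determined in a yeast strain with a defined alteration affecting DNA damage repair or cell cycle control after compound exposure.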

[15] = NCI Yeast Anticancer Drug Screen. Data for the mlh1 rad18 strain (AID 175); details: S. cerevisiae mlh1 rad18 strain growth inhibition, active compounds read high
In short: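 In this whole-cell yeast screen, a strain with altered DNA damage repair is challenged with compound, and its growth is measured against matched vehicle-treated controls.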

[16] = NCI Yeast Anticancer Drug Screen. Data for the rad18 strain (AID 177); details: S. cerevisiae rad18 mutant growth inhibition, active compounds read high
In short: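 Screen uses a yeast strain with a defined lesion in DNA damage repair; compound effect is read as loss of growth compared to untreated vehicle cultures.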

[17] = at 5.0 µM (retest, dose inferred, filed as 0.5)
[18] = at 50.0 µM (retest, dose inferred, filed as 5.0)

Measured: growth inhibition

CN(N=O)C(=O)Nc1ccc(C(=O)O)cc1
active: [5]; at 100.0 µM 77% | [8]; [18] 80% | [16]; at 11.0 µM 81% | [16]; at 33.0 µM 90% | [16]; at 100.0 µM 93%
inactive: [1]; at 1.2 µM 1% | [1]; at 3.7 µM 3% | [1]; at 11.0 µM 8% | [1]; at 33.0 µM 29% | [1]; at 100.0 µM 62% | [2]; at 1.2 µM -2% | [2]; at 3.7 µM -3% | [2]; at 11.0 µM -2% | [2]; at 33.0 µM -2% | [2]; at 100.0 µM 2% | [3]; at 1.2 µM -1% | [3]; at 3.7 µM 0% | [3]; at 11.0 µM 3% | [3]; at 33.0 µM 12% | [3]; at 100.0 µM 31% | [4]; at 1.2 µM 0% | [4]; at 3.7 µM 3% | [4]; at 11.0 µM 15% | [4]; at 33.0 µM 28% | [4]; at 100.0 µM 36% | [5]; at 1.2 µM 2% | [5]; at 3.7 µM 11% | [5]; [17] 12% | [5]; at 11.0 µM 19% | [5]; at 33.0 µM 44% | [5]; [18] 68% | [5]; at 50.0 µM 65.3% | [6]; at 1.2 µM -10% | [6]; at 3.7 µM 1% | [6]; [17] -8% | [6]; at 11.0 µM -6% | [6]; at 33.0 µM -7% | [6]; [18] 37% | [6]; at 50.0 µM 7.8% | [6]; at 100.0 µM 19% | [7]; at 1.2 µM -4% | [7]; at 3.7 µM 6% | [7]; at 11.0 µM -1% | [7]; at 33.0 µM 2% | [7]; at 100.0 µM 8% | [8]; [17] 43% | [8]; at 50.0 µM 62.6% | [9]; at 1.2 µM -4% | [9]; at 3.7 µM -3% | [9]; at 11.0 µM -6% | [9]; at 33.0 µM -9% | [9]; at 100.0 µM -1% | [10]; [17] -45% | [10]; [18] -4% | [10]; at 50.0 µM 2.05% | [11]; at 1.2 µM -14% | [11]; at 3.7 µM -8% | [11]; [17] -16% | [11]; at 11.0 µM -5% | [11]; at 33.0 µM -9% | [11]; [18] 6% | [11]; at 50.0 µM -14.2% | [11]; at 100.0 µM -8% | [12]; at 1.2 µM -3% | [12]; at 3.7 µM -2% | [12]; at 11.0 µM -1% | [12]; at 33.0 µM 0% | [12]; at 100.0 µM 6% | [13]; at 1.2 µM -6% | [13]; at 3.7 µM 1% | [13]; at 11.0 µM -1% | [13]; at 33.0 µM -21% | [13]; at 100.0 µM -12% | [14]; at 1.2 µM 2% | [14]; at 3.7 µM 8% | [14]; at 11.0 µM 20% | [14]; at 33.0 µM 35% | [14]; at 100.0 µM 55% | [15]; [17] 16% | [15]; [18] 51% | [15]; at 50.0 µM 32.9% | [16]; at 1.2 µM 18% | [16]; at 3.7 µM 47%

CC1=NN(C(=O)CC(=O)NC(=O)/C=C\c2ccccc2)C(=O)C1N=Nc1ccc([N+](=O)[O-])cc1 (stereo not drawn)
active: [1]; at 33.0 µM 75% | [1]; at 100.0 µM 72% | [5]; at 33.0 µM 73% | [5]; [18] 87% | [5]; at 100.0 µM 71% | [6]; at 50.0 µM 77.5% | [11]; at 50.0 µM 79.5%
inactive: [1]; at 1.2 µM -1% | [1]; at 3.7 µM 3% | [1]; at 11.0 µM 56% | [2]; at 1.2 µM 2% | [2]; at 3.7 µM 4% | [2]; at 11.0 µM 20% | [2]; at 33.0 µM 35% | [2]; at 100.0 µM 34% | [3]; at 1.2 µM 19% | [3]; at 3.7 µM 42% | [3]; at 11.0 µM 62% | [3]; at 33.0 µM 64% | [3]; at 100.0 µM 60% | [4]; at 1.2 µM 1% | [4]; at 3.7 µM 9% | [4]; at 11.0 µM 32% | [4]; at 33.0 µM 51% | [4]; at 100.0 µM 55% | [5]; at 1.2 µM -7% | [5]; at 3.7 µM -10% | [5]; [17] -1% | [5]; at 11.0 µM 38% | [5]; at 50.0 µM 59.1% | [6]; at 1.2 µM 3% | [6]; at 3.7 µM 8% | [6]; [17] -13% | [6]; at 11.0 µM 26% | [6]; at 33.0 µM 49% | [6]; [18] 35% | [6]; at 100.0 µM 43% | [7]; at 1.2 µM 1% | [7]; at 3.7 µM 5% | [7]; at 11.0 µM 21% | [7]; at 33.0 µM 41% | [7]; at 100.0 µM 46% | [8]; [17] -1% | [8]; [18] 54% | [8]; at 50.0 µM 65.3% | [9]; at 1.2 µM 6% | [9]; at 3.7 µM 9% | [9]; at 11.0 µM 20% | [9]; at 33.0 µM 34% | [9]; at 100.0 µM 37% | [10]; [17] 43% | [10]; [18] 49% | [10]; at 50.0 µM 51.2% | [11]; at 1.2 µM -1% | [11]; at 3.7 µM 4% | [11]; [17] -4% | [11]; at 11.0 µM 30% | [11]; at 33.0 µM 57% | [11]; [18] 51% | [11]; at 100.0 µM 58%
